According to PubChem BioAssay (NCI):
Compounds without any hit were thinned out: in the full panel of roughly 79,000, 15% have a hit. No stated cut-off is given here; in the data, active means growth inhibition above about 70%; inactive means the rest. Where a SMILES comes first, the peptide text is derived from it. The star is where a group is joined. Boc = CC(C)(C)OC(=O)*

What was measured:
[1] = NCI Yeast Anticancer Drug Screen. Data for the rad50 strain (AID 155);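 further: 0% = growth of vehicle-only cultures of the same strain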; details: S. cerevisiae rad50 strain growth inhibition; at 50.0 µM; stronger effect = higher value
In short: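 Genetically altered yeast (DNA repair pathway); compound treatment; growth inhibition vs vehicle ctrl.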

[2] = NCI Yeast Anticancer Drug Screen. Data for the mec2-1 strain (AID 157); details: S. cerevisiae mec2-1 strain, at 50.0 µM, stronger effect = higher value
In short: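 Cells of the genetically defined mec2-1 yeast strain are incubated with test compound. Inhibition of growth is calculated against vehicle-treated controls.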

[3] = NCI Yeast Anticancer Drug Screen. Data for the sgs1 mgt1 strain (AID 161);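 further: 0% = growth of cultures given vehicle only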; details: S. cerevisiae sgs1 mgt1 strain, at 50.0 µM, stronger effect = higher value
In short: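 Genetically altered yeast, compound exposure, growth inhibition relative to vehicle.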

[4] = NCI Yeast Anticancer Drug Screen. Data for the cln2 rad14 strain (AID 165);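 further: 0% = growth equal to vehicle treated cultures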; details: S. cerevisiae cln2 rad14 strain, at 50.0 µM, stronger effect = higher value
In short: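 The screen exposed genetically defined yeast (cln2 rad14) to test compounds and scored growth inhibition relative to vehicle-treated controls.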

[5] = NCI Yeast Anticancer Drug Screen. Data for the bub3 strain (AID 167); details: S. cerevisiae bub3 mutant strain, at 50.0 µM, stronger effect = higher value
In short: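 Yeast carrying a defined mutation is treated with each compound, and growth is compared with that of vehicle-exposed cells to give inhibition.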

[6] = NCI Yeast Anticancer Drug Screen. Data for the mlh1 rad18 strain (AID 175); details: S. cerevisiae mlh1 rad18 strain growth inhibition; at 50.0 µM; stronger effect = higher value
In short: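 Compound-treated yeast growth, normalised to vehicle controls. Strain bears defined DNA repair mutations.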

Measured: growth inhibition

COc1ccc(OC(=O)Nc2cccc(C(C)=O)c2)cc1
inactive: [1] 8.35% | [2] 42.3% | [3] 9.9% | [4] 1.8% | [5] 22.1% | [6] 3.15%

C=CCCCOC(C)=O
inactive: [1] 5.1% | [2] -10.9% | [3] 12.5% | [4] 4% | [5] 11.9% | [6] 1.8%

O=C(c1ccccc1)c1ccc(N2CCOCC2)cc1
inactive: [1] -29.4% | [2] -44.9% | [3] 24.4% | [4] 4.75% | [5] -7.85% | [6] -5.7%

c1coc(C2OCCO2)c1
inactive: [1] -24.1% | [2] -31.6% | [3] -26.6% | [4] 6.75% | [5] -21.8% | [6] -3.1%

Cc1cccc(C(=O)OCCBr)c1
inactive: [1] 27.1% | [2] 3.95% | [3] 13.7% | [4] -28.4% | [5] 9.9% | [6] 10.9%

COC(=O)C(Cc1ccccc1)NC(=O)C(Cc1ccccc1)NC(=O)OC(C)(C)C (stereo not drawn) (Boc-Phe-Phe-OMe; configuration not given here)
inactive: [1] -7.05% | [2] -4.3% | [3] -18.9% | [4] -51% | [5] 0.15% | [6] -6.4%

Cc1cn(C2CC(O)C(CO)O2)c(=O)nc1NC1CC1 (stereo unspecified)
inactive: [1] -7% | [2] 3.45% | [3] -1% | [4] -13% | [5] 0.6% | [6] 3.15%

COc1cc(OC)c(-c2oc3ccccc3c(=O)c2O)c(OC)c1
inactive: [1] -9.5% | [2] 12.7% | [3] 2.4% | [4] -13.2% | [5] 4.65% | [6] -5.45%

COc1ccc(C(=O)CC(C#N)c2ccc(OC)cc2)cc1 (stereo unspecified)
inactive: [1] -6.5% | [2] 3.25% | [3] 0.55% | [4] -21.2% | [5] -4.75% | [6] -1.35%

CC(C)c1ccc(O)c(C(C)(C)C)c1
inactive: [1] -25.5% | [2] -29.8% | [3] -14.3% | [4] -13.9% | [5] -32.5% | [6] -14.6%

OCCN(CCO)c1ccc2c(c1)Cc1cc(Br)ccc1-2
inactive: [1] 1.25% | [2] 6% | [3] -4.35% | [4] -2.7% | [5] 22.5% | [6] 5.15%

CC(O)CN1CCOCC1 (stereo unspecified)
inactive: [1] 9.55% | [2] 2.2% | [3] -0.1% | [4] 15.2% | [5] -9.85% | [6] 3.55%

O=[N+]([O-])CC1=CCCCC1
inactive: [1] 30.6% | [2] 12.2% | [3] 25.9% | [4] 4.05% | [5] -5.05% | [6] 16.6%

Cc1ccc(C(=O)Nc2c(C)cccc2C)cc1
inactive: [1] 3.45% | [2] -40.7% | [3] 13.5% | [4] 3.65% | [5] -4.7% | [6] -5.95%

C[N+]1(C)CCC2=CC(=O)CC(c3ccccc3)C2C1 (stereo unspecified)
inactive: [1] 11.7% | [2] -0.6% | [3] 12.6% | [4] 20.8% | [5] -3.3% | [6] -12%

O=C(c1nc2ccc(Cl)cc2[nH]c1=O)C(O)c1ccccc1 (stereo unspecified)
inactive: [1] 47.5% | [2] 6.95% | [3] 39.4% | [4] 42.9% | [5] 28.9% | [6] 41.8%

COC(=O)CC1(C(=O)OC)OC(=O)c2ccccc2N1C (stereo unspecified)
inactive: [1] 8.2% | [2] 12% | [3] 19.9% | [4] -24.6% | [5] -8.35% | [6] 12.3%

O=C1C2C3CC4C5CC(C1C53)C42 (stereo unspecified)
inactive: [1] 4.85% | [2] -7.45% | [3] 3.35% | [4] 5.05% | [5] -5.4% | [6] 1.7%

CC1CC[N-]CC1.CC1CC[N-]CC1.[Cl][Pt+2][Cl]
inactive: [1] -19.9% | [2] -6.7% | [3] -17.6% | [4] -34% | [5] -2.2% | [6] 5.8%

C[N+]1(C)C/C(=C\c2ccncc2)C(=O)/C(=C/c2ccncc2)C1
inactive: [1] 0.3% | [2] -2.45% | [3] 14.3% | [4] 5.3% | [5] 1.1% | [6] -10.2%

CN(C(N)=O)C1CCCC1
inactive: [1] 12% | [2] -21.3% | [3] -5.65% | [4] 1.4% | [5] 9.4% | [6] 6.35%

COc1ccccc1NC(=O)N(C)Cc1ccc(Cl)cc1
inactive: [1] 11.3% | [2] 18.6% | [3] 18.9% | [4] 3.75% | [5] 47.1% | [6] 33.1%

Nc1nc(N)c2c(n1)NCN(OCOc1ccc(Cl)cc1)C2
inactive: [1] -5.05% | [2] -6% | [3] -4.7% | [4] -21.8% | [5] 7.75% | [6] 1.55%

CC(=O)C(N)C(C)C (stereo unspecified)
inactive: [1] 5.4% | [2] -3.7% | [3] 19.2% | [4] 7.9% | [5] 1.65% | [6] 7.95%

CCN(/N=C1\CC2C=CCN(C2)C(=O)Cc2c1[nH]c1ccccc21)S(=O)(=O)c1ccc(C)cc1 (stereo unspecified)
inactive: [1] 30.9% | [2] 12.1% | [3] 39.2% | [4] 23.6% | [5] 20.5% | [6] 19.4%

CCOC(=O)/C(C#N)=C/C=C1C=CN(C)C=C1
inactive: [1] 8.95% | [2] -4.4% | [3] -1.4% | [4] -30.9% | [5] 0.1% | [6] -10.1%

CC(=O)NC1=N/C(=C\c2ccc(Cl)cc2)C(=O)N1/C=C1\C(=O)Oc2ccccc2C1=O
inactive: [1] 50% | [2] 13.9% | [3] 24.9% | [4] 26% | [5] 49.7% | [6] 41.9%

Nc1ccc(S(=O)(=O)O)cc1N
inactive: [1] -15.3% | [2] -11.1% | [3] -8% | [4] -19.5% | [5] 2.95% | [6] -4.5%

O=C=Nc1ccc(Cc2ccc(N=C=O)cc2)cc1 (tested in a mixture with another compound)
inactive: [1] -6.55% | [2] -1.5% | [3] -12.2% | [4] 8.95% | [5] -0.5% | [6] 14.3%

COc1ccc(C)cc1CC(=O)O
inactive: [1] 7.5% | [2] 3.05% | [3] -21.4% | [4] 4.1% | [5] 6.25% | [6] -9.2%

CN(C=O)c1cccc(C(=O)O)c1
inactive: [1] 4.05% | [2] -1.2% | [3] -3.95% | [4] -29.5% | [5] -2.35% | [6] 7.45%

O=C(O)c1ccc(N2CCOCC2)cc1
inactive: [1] -20% | [2] -13.5% | [3] -15.4% | [4] -15.6% | [5] -9.3% | [6] 6.6%

O=C(O)C(CO)C(CO)C(=O)O (stereo unspecified)
inactive: [1] -12.9% | [2] -14.4% | [3] -7.05% | [4] -14.7% | [5] -22.8% | [6] -2.15%

COc1ccc(CCNCCCC2c3ccccc3-c3ccccc32)cc1OC
inactive: [1] 28.8% | [2] -3.4% | [3] 6.55% | [4] 12.5% | [5] -19.1% | [6] -34.1%

CNc1ncnc2n[nH]nc12
inactive: [1] -10.7% | [2] -0.35% | [3] -12.1% | [4] -23% | [5] -11.6% | [6] 3.45%

COc1ccc(-c2nc(-c3cc4ccccc4oc3=O)cs2)cc1
inactive: [1] 13.1% | [2] 13.6% | [3] -12.1% | [4] 7.7% | [5] -18.4% | [6] -35.1%

N#Cc1cc2ccccc2c2ccccc12
inactive: [1] 8.6% | [2] -4.15% | [3] 5.85% | [4] 12.3% | [5] -11.2% | [6] 18.4%

Cc1ccc(Cc2nn(C)c(=O)n2N)cc1
inactive: [1] -7.1% | [2] -2.5% | [3] 18.6% | [4] -3% | [5] -13.1% | [6] -18.9%

COc1ccc(Cl)cc1NC(=O)Oc1ccc2ccccc2c1
inactive: [1] -5.8% | [2] 29.2% | [3] 12.2% | [4] -12.7% | [5] 27.3% | [6] 38.2%

Cc1ccc(S(=O)(=O)OC[C@H]2CC=CC[C@@H]2COS(=O)(=O)c2ccc(C)cc2)cc1
inactive: [1] -18.6% | [2] 31.6% | [3] 0.6% | [4] -29.6% | [5] 3.2% | [6] -6.1%

COC(=O)NC(CI)c1ccccc1 (stereo unspecified)
inactive: [1] 14.7% | [2] -5.8% | [3] 7.55% | [4] 8.85% | [5] -6.35% | [6] 23.9%
